High-throughput results: PubChem, The Scripps Research Institute Molecular Screening Center
OPRM1-OPRD1 ag: agonists of human mu-delta opioid receptor heterodimerization; AID 504326; activation, % at 9.3 µM; 340,000 tested, 0.3% active; cells, OPRM1-OPRD1 heterodimerization, luminescence; P35372+P41143
Target sequence (P35372 whole entry, looked up): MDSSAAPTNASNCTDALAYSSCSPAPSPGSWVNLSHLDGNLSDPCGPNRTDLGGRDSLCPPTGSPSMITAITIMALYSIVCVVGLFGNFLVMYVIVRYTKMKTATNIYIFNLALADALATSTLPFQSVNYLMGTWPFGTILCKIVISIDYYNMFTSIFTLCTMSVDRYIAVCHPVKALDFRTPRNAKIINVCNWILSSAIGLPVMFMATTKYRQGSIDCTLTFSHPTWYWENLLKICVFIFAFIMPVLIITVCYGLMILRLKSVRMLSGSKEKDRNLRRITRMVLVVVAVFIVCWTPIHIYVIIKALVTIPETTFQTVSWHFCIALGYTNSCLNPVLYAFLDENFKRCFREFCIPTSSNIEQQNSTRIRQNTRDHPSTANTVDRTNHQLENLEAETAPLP
Target sequence (P41143 whole entry, looked up): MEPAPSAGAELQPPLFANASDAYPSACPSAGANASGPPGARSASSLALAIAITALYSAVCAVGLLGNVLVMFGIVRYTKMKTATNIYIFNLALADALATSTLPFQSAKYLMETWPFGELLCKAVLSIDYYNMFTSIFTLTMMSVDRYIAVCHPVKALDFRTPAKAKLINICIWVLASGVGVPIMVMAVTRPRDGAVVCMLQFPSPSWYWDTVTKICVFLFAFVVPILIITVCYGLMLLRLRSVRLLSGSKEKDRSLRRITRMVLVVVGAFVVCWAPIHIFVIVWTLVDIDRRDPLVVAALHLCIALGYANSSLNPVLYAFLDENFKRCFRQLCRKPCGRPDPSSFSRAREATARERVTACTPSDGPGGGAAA
HTR5A ag ctr: counter-screen for OPRM1-OPRD1 agonists: human HTR5A agonism | activation, % at 9.3 µM | HTR5A agonist assay, luminescence, cell-based | 340,000 tested, 0.61% active | AID 504692; in the data active = activation mostly above about 9.5%, no sharp cut-off; inactive = mostly below about 7.6%
HTR5A inv ag: HTR5A inverse agonism, opioid heterodimer counter-screen | P47898 | HTR5A cell line, luminescence | inhibition, % at 9.3 µM | 340,000 tested, 0.083% active | AID 504634; in the data active = inhibition mostly above about 23%, no sharp cut-off; inactive = mostly below about 18%
OPRM1-OPRD1 inv: inverse agonists of human mu-delta opioid receptor heterodimerization | 340,000 tested, 0.21% active | AID 504357 | inhibition, % at 9.3 µM | P35372+P41143 | cell-based MOR-DOR heterodimer luminescence, inverse agonism; in the data active = inhibition above about 22%, passing the limit was not always enough
MOR-DOR ag conf: OPRM1-OPRD1 heterodimer agonism, confirmation | shares compounds with OPRM1-OPRD1 ag | cells, MOR-DOR heterodimerization, luminescence complementation | activation, % at 9.3 µM | 830 tested, 45% active
HTR5A ag ctr2: HTR5A agonism, opioid heterodimer counter-screen; shares compounds with OPRM1-OPRD1 ag; HTR5A agonist counterscreen, cell luminescence; activation, % at 9.3 µM; 830 tested, 8% active; AID 504905; in the data active = activation above about 17%
Each line names hits and unclear results; the compound was inactive in the other large screens (follow-up assays come after a bar, where shown). In the library only some 1.1% were active in any assay of this set; here they are far more common. Cut-off read from the data, not from the text of the source, unless noted: active = activation above about 18%; inactive = the rest.

COc1ccc(C/C(N)=N/n2cnnc2)cc1Cl	none
Cc1ccc(-c2nnn(CC(=O)Nc3ccc(S(=O)(=O)N4CCC(C)CC4)cc3)n2)cc1	OPRM1-OPRD1 ag 47, HTR5A ag ctr 15 | MOR-DOR ag conf 26 | HTR5A ag ctr2 inactive
Cc1cc(/C=C2\SC(=Nc3ccc(F)cc3)NC2=O)c(C)n1-c1ccc(S(N)(=O)=O)cc1	OPRM1-OPRD1 ag 125 | MOR-DOR ag conf 24 | HTR5A ag ctr2 inactive
CN(C)C(CNC(=O)C1CCN(S(=O)(=O)c2cccc(C(F)(F)F)c2)CC1)c1ccccc1 (centres undefined)	OPRM1-OPRD1 ag 22 | MOR-DOR ag conf 140 | HTR5A ag ctr2 inactive
Nc1ncn(C(=S)Nc2ccccc2)n1	none
O=C(Nc1ccccc1C(F)(F)F)C1CCN(C(=O)Cc2ccccc2)CC1	none
CCc1ccc(C(=O)c2cnc3ccc(OC)cc3c2N2CCN(CC)CC2)cc1	OPRM1-OPRD1 ag 110.6 | MOR-DOR ag conf inactive | HTR5A ag ctr2 inactive
Cc1ccccc1OCc1nc(-c2ccc(NC(=O)c3ccc4c(c3)OCO4)cc2)no1	OPRM1-OPRD1 ag 21 | MOR-DOR ag conf inactive | HTR5A ag ctr2 inactive
Cc1ccc(NC(=O)C2C3C=CC4(O3)C2C(=O)N(CCCN2CCCC2)C4C(=O)NC2CCCCC2)cc1Cl (centres undefined)	none
CN(C)C(CNC(=O)Cc1cccc(C(F)(F)F)c1)c1ccco1 (centres undefined)	OPRM1-OPRD1 ag 63 | MOR-DOR ag conf 22 | HTR5A ag ctr2 inactive
COc1ccc(S(=O)(=O)N(CC(=O)Nc2cccnc2)c2ccccc2OC)cc1	OPRM1-OPRD1 ag 64 | MOR-DOR ag conf inactive | HTR5A ag ctr2 inactive
Cc1ccc(OCCOc2ccc(Br)cc2/C=N\NC(N)=O)cc1	OPRM1-OPRD1 ag 20 | MOR-DOR ag conf inactive | HTR5A ag ctr2 71
CC(C)c1ccc(NC(=O)C2C3C=CC4(O3)C2C(=O)N(CCCN2CCCCC2)C4C(=O)NC2CCCCC2)cc1 (centres undefined)	OPRM1-OPRD1 ag 26 | MOR-DOR ag conf inactive | HTR5A ag ctr2 inactive
Cc1ccc(SCC(=O)Nc2ccc(-c3nc4ccccc4[nH]3)cc2)cc1	OPRM1-OPRD1 ag 34 | MOR-DOR ag conf 29 | HTR5A ag ctr2 inactive
CCOC(=O)C1(CCOc2ccccc2)CCN(Cc2cccc(OC)c2)CC1	OPRM1-OPRD1 ag 19 | MOR-DOR ag conf inactive | HTR5A ag ctr2 93
CSCCCNC(=O)c1ccc(OC2CCN(CCc3ccccc3)CC2)cc1	OPRM1-OPRD1 ag 21.8 | MOR-DOR ag conf 32.3 | HTR5A ag ctr2 inactive
Cc1ccc2nc(-c3ccc(SCC(=O)Nc4nnc(C)s4)nc3)[nH]c2c1	OPRM1-OPRD1 ag 24 | MOR-DOR ag conf inactive | HTR5A ag ctr2 inactive
C=CCc1cc(C=Nc2ccc(N3CCOCC3)cc2)cc(OCC)c1O	none
CSC(=Nc1ccccc1)N=C(SCc1ccccc1)N(C)C	OPRM1-OPRD1 ag 76 | MOR-DOR ag conf 38 | HTR5A ag ctr2 inactive
N=c1n(Cc2ccc(Cl)cc2)c2ccccc2n1CC(O)COc1ccccc1 (centres undefined)	OPRM1-OPRD1 ag 94, HTR5A ag ctr 14 | MOR-DOR ag conf inactive | HTR5A ag ctr2 inactive
O=C(NCCc1cccc(Cl)c1)c1ccc(OC2CCN(Cc3ccccn3)CC2)cc1	OPRM1-OPRD1 ag 64.7 | MOR-DOR ag conf inactive | HTR5A ag ctr2 inactive
O=C(COC(=O)c1cnccn1)c1ccc([N+](=O)[O-])cc1	none
O=C(c1sc2ccccc2c1Cl)N(Cc1cccs1)C1CCS(=O)(=O)C1 (centres undefined)	OPRM1-OPRD1 ag 162 | MOR-DOR ag conf inactive | HTR5A ag ctr2 inactive
N#Cc1nc(NCC(F)F)nc(Nc2cc(F)cc(F)c2)n1	OPRM1-OPRD1 ag 21 | MOR-DOR ag conf inactive | HTR5A ag ctr2 inactive
COc1cc2nc(Nc3cccc(F)c3)nc(N)c2cc1OC	OPRM1-OPRD1 ag 27 | MOR-DOR ag conf inactive | HTR5A ag ctr2 inactive
Oc1ccccc1C=NN1CCCCCC1	none
Cc1ccccc1Nc1nc(-c2ccccc2)c(C(=O)Nc2cccnc2)s1	none
Cc1cc(C)n(-c2ccc(C(=O)N3CC(C)OC(C)C3)cc2)n1 (centres undefined)	none
CN(C)C(CNC(=O)Cc1cccc(C(F)(F)F)c1)c1ccccc1 (centres undefined)	OPRM1-OPRD1 ag 249 | MOR-DOR ag conf 252 | HTR5A ag ctr2 inactive
CN(C)C(CNC(=O)c1oc2ccccc2c1CSc1ncn[nH]1)c1ccco1 (centres undefined)	OPRM1-OPRD1 ag 21 | MOR-DOR ag conf 30 | HTR5A ag ctr2 inactive
NNc1nc2cc3c(cc2s1)OCCO3	none
COC(=O)c1ccccc1NC(=O)c1ccc(Cn2cc(Cl)cn2)o1	OPRM1-OPRD1 ag 19 | MOR-DOR ag conf inactive | HTR5A ag ctr2 inactive
COC(=O)c1ccc(SCC(=O)NC2CCCC2)c([N+](=O)[O-])c1	none
CN1C(=O)CSc2ccc(NC(=O)N3CCN(c4ccccn4)CC3)cc21	OPRM1-OPRD1 ag 36 | MOR-DOR ag conf 26 | HTR5A ag ctr2 inactive
Cc1ccc(-c2noc(CCCC(=O)N3CCOCC3)n2)cc1	none
O=C1C(=O)N(CC(=O)N2CCCC2)c2ccccc21	none
COC(=O)c1[nH]c2ccc(F)cc2c1NC(=O)Nc1ccc(OC)cc1	OPRM1-OPRD1 ag 22.9 | MOR-DOR ag conf inactive | HTR5A ag ctr2 inactive
COc1ccc(N(CC(=O)Nc2cccnc2)S(=O)(=O)c2ccc(C)cc2)cc1Cl	none
CC(=O)Nc1ccc(/C=N/NS(=O)(=O)c2cc(C)ccc2C)cc1	none
CCOC(=O)C1(Cc2cccc(F)c2)CCN(Cc2cnn(CC)c2)CC1	OPRM1-OPRD1 ag 68 | MOR-DOR ag conf inactive | HTR5A ag ctr2 inactive
Cc1ccc(NC(=O)CSc2nc3c([nH]c4ccccc43)c(=O)n2C)cc1	OPRM1-OPRD1 ag 31.1 | MOR-DOR ag conf inactive | HTR5A ag ctr2 inactive
CSc1nc(N)c2cn[nH]c2n1	none
COc1ccc(OC)c(C2C(C(=O)c3cccs3)=C(O)C(=O)N2CCN2CCOCC2)c1 (centres undefined)	none
Cc1cc(NS(=O)(=O)c2ccc(NC(=O)C(C)Oc3cc(C)c(Cl)c(C)c3)cc2)no1 (centres undefined)	none
CC[C@@H](C)[C@@H]1CN([C@@H](CN2CCC[C@H]2CN2C(N)=NC[C@H]2C(C)C)C(C)C)C(=N)N1CCc1ccc(Cl)c(Cl)c1	OPRM1-OPRD1 ag 205 | MOR-DOR ag conf 72 | HTR5A ag ctr2 inactive
CC[C@]12c3[nH]c4cc(CCC(=O)N(C)C)ccc4c3CCN1C(=O)[C@@H](CC(=O)NCCCn1ccnc1)C[C@@H]2C(=O)N1CCN(C(=O)c2ccco2)CC1	none
